GRIN3A LBD mod = binders of NR3A ligand-binding domain, primary screen, biophysical, differential scanning fluorimetry, uHTS; NR3A LBD differential scanning fluorimetry, Tm shift; 0% = protein alone, 100% = glycine-bound protein; Tm shift relative to glycine control, % at 25 µM; 2.5% of 340,000 active;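 active = melting temperature shift of at least 10% of the positive control shift, at one fixed dose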
HGIII-sPLA2 inh = human group III sPLA2 inhibitors, primary screen, biochemical, QFRET, BODIPY PC-A2 liposome substrate; QFRET BODIPY PC-A2 liposome hydrolysis, fluorescence; inhibition, % at 12.2 µM; 0.56% of 370,000 active; AID 743126, 2013; Group 3 secretory phospholipase A2 (Homo sapiens), Q9NZ20;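 active = inhibition above mean plus 3 SD of compounds lying within the high and low control bounds, cut at about 19% in these data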;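 note: 0% = median of test compound wells and 100% = no enzyme DMSO wells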
ADAM17 inh = ADAM17 inhibitors, primary screen, biochemical, QFRET. recombinant ADAM17, EDANS/DABCYL FRET peptide cleavage. inhibition, % at 6.95 µM. 0.83% of 370,000 active;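 active = inhibition above the mean of compounds lying between control limits plus 3 SD, set per campaign, cut at about 8.5% in these data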;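 note: 0% = DMSO-only wells as the low control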
Target sequence (P78536 215-824 limits assumed): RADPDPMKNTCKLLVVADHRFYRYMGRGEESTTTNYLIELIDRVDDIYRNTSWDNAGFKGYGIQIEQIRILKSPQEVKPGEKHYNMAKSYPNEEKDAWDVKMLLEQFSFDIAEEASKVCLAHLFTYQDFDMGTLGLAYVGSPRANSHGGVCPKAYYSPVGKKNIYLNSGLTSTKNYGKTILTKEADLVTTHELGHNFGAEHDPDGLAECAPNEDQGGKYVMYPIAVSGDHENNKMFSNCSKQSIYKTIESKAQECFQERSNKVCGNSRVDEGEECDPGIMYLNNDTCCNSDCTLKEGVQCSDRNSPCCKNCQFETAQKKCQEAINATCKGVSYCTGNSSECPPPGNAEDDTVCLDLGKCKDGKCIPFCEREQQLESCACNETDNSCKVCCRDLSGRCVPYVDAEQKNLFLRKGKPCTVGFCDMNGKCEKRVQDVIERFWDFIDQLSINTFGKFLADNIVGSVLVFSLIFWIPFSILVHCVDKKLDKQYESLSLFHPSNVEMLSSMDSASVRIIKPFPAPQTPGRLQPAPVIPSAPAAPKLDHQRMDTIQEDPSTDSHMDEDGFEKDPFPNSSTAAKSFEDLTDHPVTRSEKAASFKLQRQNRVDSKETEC
FAS-TE inh = FAS thioesterase domain inhibitors, primary screen, biochemical, fluorescence intensity, uHTS; Fatty acid synthase (Homo sapiens), P49327; recombinant FAS-TE, OMFH fluorogenic substrate, fluorescence endpoint; inhibition, % at 15 µM; 0.67% of 360,000 active;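 active = compounds whose normalised, plate-corrected inhibition of enzyme fluorescence in the single-dose primary screen is 50% or more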;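 note: 0% = DMSO with enzyme and 100% = substrate without enzyme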
ADAM10 inh = human ADAM10 inhibitors, primary screen, biochemical, QFRET, HTS. recombinant ADAM10, EDANS/DABCYL FRET peptide cleavage, 3 h. inhibition, % at 7 µM. 0.62% of 370,000 active;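 active = inhibition above a per-campaign cutoff equal to the mean of compounds falling between control-based bounds plus 3 SD, cut at about 20% in these data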;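 note: 0% = DMSO wells while the 100% control is not disclosed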
ADAM10 confirm = human ADAM10 inhibitors, confirmation, biochemical, QFRET, triplicate | 1% of 2,100 active | shares compounds with ADAM10 inh | ADAM10 QFRET peptide cleavage, EDANS fluorescence | AID 743208, 2013 | inhibition, % at 6.95 µM;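 active = inhibition above about 20% chosen separately for each screening run, limit read from the data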;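 note: 0% = DMSO wells and 100% = marimastat wells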
ADAM17 ctr = ADAM17 inhibitors, counter-screen for ADAM10 exosite inhibitor project, biochemical, QFRET, high throughput | ADAM17 QFRET peptide cleavage, EDANS fluorescence | 0.5% of 2,100 active | shares compounds with ADAM10 inh | AID 743214, 2013 | inhibition, % at 6.95 µM;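 active = mean triplicate inhibition above the solvent-only control wells' mean plus 3 SD, cut at about 12% in these data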;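 note: 0% = DMSO wells and 100% = marimastat wells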
The depositor's hits bear a star; ! = repeats disagree. Sampled rows, rich in hits. Any-hit rate of the full collection: about 4.3%.

For COc1ccc(/C=C/C(=O)Nc2cc(F)ccc2C)cc1S(=O)(=O)N1CCOCC1 the results were GRIN3A LBD mod -1.1, HGIII-sPLA2 inh 1.1, ADAM17 inh 3.9, FAS-TE inh 9.3 and ADAM10 inh 5.1.
O=[N+]([O-])c1ccc(Nc2ccccc2O)c2nonc12 was read as GRIN3A LBD mod -4.6, HGIII-sPLA2 inh -6.4, ADAM17 inh 4.1, FAS-TE inh -3.7, ADAM10 inh 20.5*, ADAM10 confirm 0.1 and ADAM17 ctr -0.4.
Cc1sc2ncnc(OCC(=O)NCc3cccs3)c2c1C was read as GRIN3A LBD mod -1.4, HGIII-sPLA2 inh -1.8, ADAM17 inh -3.0, FAS-TE inh -2.5 and ADAM10 inh -1.4.
Screening O=C(CCN1CCN(Cc2ccccc2)CC1)Nc1ccc(OCc2ccccc2)cc1 returned GRIN3A LBD mod -1.1, HGIII-sPLA2 inh -23.8, ADAM17 inh 2.5, FAS-TE inh 0.6, ADAM10 inh 20.7*, ADAM10 confirm 3.8 and ADAM17 ctr 0.7.
`Nc1ccc2c(c1)Nc1ccccc1CC2` gave GRIN3A LBD mod -1.9, HGIII-sPLA2 inh 17.9, ADAM17 inh 3.7, FAS-TE inh -2.5, ADAM10 inh 23.6*, ADAM10 confirm 0.5 and ADAM17 ctr 0.5.
Screening COc1cc(OC)c2ccc(=O)oc2c1C(CCN1CCCC1)c1ccc2c(c1)OCO2 (configuration not stated) returned GRIN3A LBD mod -0.5, HGIII-sPLA2 inh -4.2, ADAM17 inh -0.2, FAS-TE inh 43.0 and ADAM10 inh -12.4.
CCC(C)NC(=O)CSc1nnc(-c2cc(OC)c(OC)c(OC)c2)o1 (configuration not stated) was read as HGIII-sPLA2 inh 2.8, ADAM17 inh 2.0 and ADAM10 inh 0.5.
For CCOc1ccc(OCCC(=O)OCC(=O)Nc2cc(S(=O)(=O)N3CCOCC3)ccc2C)cc1 the results were GRIN3A LBD mod -0.7, HGIII-sPLA2 inh 1.6, ADAM17 inh -3.2, FAS-TE inh -4.9, ADAM10 inh 68.3*, ADAM10 confirm -0.1 and ADAM17 ctr 0.5.
`c1ccc(Cn2ccc3ccc(-c4ccc5ccn(Cc6ccc7ccccc7c6)c5c4)cc32)cc1` gave HGIII-sPLA2 inh 8.4, ADAM17 inh -12.2 and ADAM10 inh -32.4.
OCC1(Cc2ccccc2F)CCCN(CCc2ccccc2)C1 (configuration not stated) was read as GRIN3A LBD mod -0.8, HGIII-sPLA2 inh -0.8, ADAM17 inh 3.7, FAS-TE inh -1.6, ADAM10 inh 23.0*, ADAM10 confirm 1.2 and ADAM17 ctr 1.6.
Screening COC(=O)[C@]12C[C@H](CC(=O)NCCc3ccccc3OC)C(=O)N(Cc3cccc4ccccc34)C1=C[C@H](C1CCCC1)O[C@@H]2C returned HGIII-sPLA2 inh -8.3, ADAM17 inh 6.6, ADAM10 inh 25.4*, ADAM10 confirm 10.1 and ADAM17 ctr 3.4.
For COC(=O)c1cn[nH]c1NC(=S)Nc1ccccc1C the results were GRIN3A LBD mod 2.2, HGIII-sPLA2 inh 1.3, ADAM17 inh 6.7, FAS-TE inh -158.7, ADAM10 inh 25.1*, ADAM10 confirm 2.5 and ADAM17 ctr 2.5.
Screening N#C/C(=N\Nc1ccc([N+](=O)[O-])cc1)C(N)=S returned GRIN3A LBD mod 9.1, HGIII-sPLA2 inh 18.2, ADAM17 inh 7.6, FAS-TE inh 22.8, ADAM10 inh 19.9*, ADAM10 confirm 1.2 and ADAM17 ctr 0.2.
O=S(=O)(NCC(Nc1ccc(Cl)cc1)c1ccccc1)c1ccc(Cl)cc1 (configuration not stated) was read as GRIN3A LBD mod 27.6*, HGIII-sPLA2 inh -11.5, ADAM17 inh 6.9, FAS-TE inh 30.4, ADAM10 inh 22.7*, ADAM10 confirm 12.4 and ADAM17 ctr 4.5.
For COc1ccc([C@@H]2[C@@H]3C(=O)N(C(C)(C)C)C(=O)[C@@H]3[C@]3(Cc4ccccc4)C(=O)N(c4ccc(OC)cc4)C(=O)N23)cc1 the results were GRIN3A LBD mod -2.1, HGIII-sPLA2 inh -6.6, ADAM17 inh 1.6, FAS-TE inh 12.3, ADAM10 inh 23.4*, ADAM10 confirm 0.8 and ADAM17 ctr 0.3.
For COc1ccc(S(=O)(=O)N2CCN(CC(=O)c3ccc(O)c(O)c3)CC2)cc1 the results were GRIN3A LBD mod 2.5, HGIII-sPLA2 inh 3.8, ADAM17 inh -1.9, FAS-TE inh -7.2, ADAM10 inh 21.9*, ADAM10 confirm 1.6 and ADAM17 ctr 0.5.
Screening S=C(SCc1c(Cl)cccc1Cl)N1CCSCC1 returned HGIII-sPLA2 inh 15.6, ADAM17 inh -2.1 and ADAM10 inh -8.4.
Screening CCn1c2ccccc2c2cc(NC(=O)COC(=O)c3cc(F)cc(F)c3)ccc21 returned HGIII-sPLA2 inh 2.5, ADAM17 inh -1.5 and ADAM10 inh 1.1.
For O=C(O)Cn1nnnc1SCC(=O)Nc1ccc(OC(F)(F)F)cc1 the results were GRIN3A LBD mod 0.7, HGIII-sPLA2 inh 4.3, ADAM17 inh -5.4, FAS-TE inh -6.9, ADAM10 inh 81.8*, ADAM10 confirm -0.8 and ADAM17 ctr -0.2.
`CC(=O)NC(C)C(=O)N1CCCC1C(=O)N1CCCC1C(=O)NC(C)C(=O)NC1C(=O)NC(CC(C)C)C(=O)NC2CCCCNC(=O)CCC(C(=O)NC(Cc3ccc(O)cc3)C(=O)O)NC(=O)C3CCC(=O)OCC(NC(=O)C4CCCN4C(=O)C(Cc4c[nH]c5ccccc45)NC2=O)C(=O)NC(CC(=O)OC1C)C(=O)NC(Cc1c[nH]c2ccccc12)C(=O)N3` (configuration not stated) gave HGIII-sPLA2 inh -14.5, ADAM17 inh -5.3 and ADAM10 inh -2.1.
Screening Cc1cccc(OCCNC(=O)c2ccc(Oc3ccc(C(F)(F)F)cc3[N+](=O)[O-])cc2)c1 returned GRIN3A LBD mod -7.2, HGIII-sPLA2 inh -4.1, ADAM17 inh 0.0, FAS-TE inh 19.8, ADAM10 inh 25.6*, ADAM10 confirm 6.8 and ADAM17 ctr 1.7.
Screening Cc1ccc(N=C(NOCc2ccc(Cl)cc2Cl)c2nonc2N)c(C)c1 returned HGIII-sPLA2 inh -17.7, ADAM17 inh 5.3, FAS-TE inh 40.8, ADAM10 inh 21.1*, ADAM10 confirm 6.9 and ADAM17 ctr 1.9.

Screening results as filed in PubChem BioAssay.
